{"source": "PubChem BioAssay AID686979", "about": "(National Center for Advancing Translational Sciences (NCATS), 2013)", "note": "About 50,000 (12%) of roughly 420,000 compounds were called active. Roughly 26% stayed inconclusive and do not appear here. For the sample, actives were picked, then their nearest neighbours and some compounds at random. Unmarked numbers belong to inactive results. Calls come from the whole dose curve; as a rule, active = well fitted inhibition curve with a large enough effect; inconclusive = small, poorly fitted or top-dose-only effect; inactive = flat fitted curve, though single readings scatter. % is set by controls: 0 for no effect and ±100 for the full control effect; potency is the fitted concentration of half-maximal effect."}
{"test": "qHTS for Inhibitors of human tyrosyl-DNA phosphodiesterase 1 (TDP1): qHTS in cells in presence of CPT; note: nearly all actives have a fitted effect of over 55% in size", "settings": "chicken DT40 Tdp1-/-;hTDP1 cells + 20 nM CPT, ATP luminescence, 48 h; series mostly up to 46.2 µM; activity change, negative = growth inhibition: at the top concentration", "method_in_brief": "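Chicken DT40 Tdp1-/- cells stably complemented with human TDP1 were seeded at 400 cells/well in medium containing 20 nM camptothecin, exposed to pin-transferred compounds, and grown at 37 °C for at least 48 hr. Viability was read as ATP luminescence.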", "units": {"activity change, negative = growth inhibition": "%"}}
{"compound": "COc1ccc(C(CNC(=O)COc2ccc([N+](=O)[O-])cc2)N2CCCCC2)cc1", "note": "(stereo unspecified)", "activity change, negative = growth inhibition": -15.2}
{"compound": "CCOC(=O)c1c(-c2ccc(-c3ccccc3)cc2)csc1NC(=O)CCC(=O)O", "activity change, negative = growth inhibition": -2.59}
{"compound": "C=C(C)COc1ccc(-c2nc(N)ncc2-c2ccccc2OC)c(O)c1", "activity change, negative = growth inhibition": 20.8}
{"compound": "O=C(CN1C(=O)S/C(=C\\c2ccccc2F)C1=O)NCCCn1ccnc1", "activity change, negative = growth inhibition": -17.7}
{"compound": "COc1ccccc1N1CCN(S(=O)(=O)c2ccc3c(c2)NC(=O)CS3)CC1", "activity change, negative = growth inhibition": -24.9}
{"compound": "COc1ccc(N2CCN(C(=O)CCNC(=O)c3ccc(Br)cc3)CC2)cc1", "activity change, negative = growth inhibition": -25}
{"compound": "O=C(CN1CCSCC1)N/N=C/c1ccc(F)cc1F", "activity change, negative = growth inhibition": 0.367}
{"compound": "Cc1cccc(C(=O)NC(=S)N(C)C2CCCCC2)c1", "Potency": "29.1 µM (active)"}
{"compound": "Cc1ccc(CN2CCN(Cc3cccc(C)n3)CC2CCO)cc1", "note": "(stereo unspecified)", "activity change, negative = growth inhibition": 21.1}
{"compound": "COC(=O)CCCCC1=CCC2C(=O)C=C(O)C2C1", "note": "(stereo unspecified)", "activity change, negative = growth inhibition": -19.3}
{"compound": "O=C(NCCCN1CCOCC1)c1ccccc1NS(=O)(=O)c1ccc(F)cc1", "activity change, negative = growth inhibition": 18.5}
{"compound": "CCOc1ccc(NS(=O)(=O)c2ccc(C(=O)NCC3CCCO3)cc2)cc1", "note": "(stereo unspecified)", "activity change, negative = growth inhibition": -27.2}
{"compound": "COc1cc2c(cc1OC)C(c1ccc(C)o1)CC(=O)N2", "note": "(stereo unspecified)", "activity change, negative = growth inhibition": 10.7}
{"compound": "Fc1ccc(/C=N/n2c(COc3ccccc3)n[nH]c2=S)cc1", "activity change, negative = growth inhibition": 0.518}
{"compound": "CCCCCCCCCCOC(=O)Cn1c(COc2cccc(OC)c2)[n+](C)c2ccccc21", "Potency": "2.31 µM (active)"}
{"compound": "Cc1ccc(S(=O)(=O)n2nc(C)c(S(=O)(=O)N3CCCCCC3)c2C)cc1", "activity change, negative = growth inhibition": -22.1}
{"compound": "O=C1N[C@@H](c2ccccc2)COC(=O)[C@H](Cc2ccc(F)cc2)C/C=C\\C[C@@H]1CC(=O)N(CCO)Cc1ccccc1", "Potency": "23.1 µM (active)"}
{"compound": "NC(=O)CSc1nnc(-c2cccc(S(=O)(=O)N3CCOCC3)c2)o1", "activity change, negative = growth inhibition": -6.32}
{"compound": "CC(Oc1ccc(Br)cc1)C(=O)NCC(c1ccco1)N1CCCCC1", "note": "(stereo unspecified)", "activity change, negative = growth inhibition": -24.4}
{"compound": "Cc1ccc(/C=N/NC(=O)CSc2nc3ccccc3o2)cc1", "Potency": "18.4 µM (active)"}
{"compound": "NC(=O)c1ncn([C@@H]2O[C@H](CNCc3cnc(N4CCOCC4)s3)[C@@H](O)[C@H]2O)n1", "activity change, negative = growth inhibition": 1.26}
{"compound": "O=C(CCc1nnc2ccc(NCc3ccccc3Cl)nn12)NCC1CCN(C2CCCC2)C1", "note": "(stereo unspecified)", "activity change, negative = growth inhibition": 9.38}
{"compound": "COCCN(CCOC)c1nc(N)c2c(N)nc3c(c2c1C#N)CC(=O)N3Cc1ccc(Cl)cc1", "activity change, negative = growth inhibition": -6.53}
{"compound": "COc1ccccc1CNC(=O)c1cc(-c2cc(Cl)ccc2C)n[nH]1", "Potency": "16.4 µM (active)"}
{"compound": "CCc1nn(CC(=O)Nc2cc(C)cc(C)c2)c(=O)c2cc3sccc3n12", "Potency": "4.11 µM (active)"}
{"compound": "C#CCOCCOCCOCCNc1nc(N2CCN(C(=O)CCCCCCCCCCNC(=O)[C@H]([C@@H](C)CC)n3cc(CCCCN=C(N)N)nn3)CC2)nc(N2CCN(C(=O)CCCCCCCCCCNC(=O)[C@H](CO)n3cc(CCCSC)nn3)CC2)n1", "Potency": "9.2 µM (active)"}
{"compound": "CC(C)Cc1nnc(NC(=O)CCc2ccccc2)s1", "activity change, negative = growth inhibition": -0.358}
{"compound": "CC(C)NC(=O)COCc1cc(-c2ccc3c(c2)OCO3)on1", "activity change, negative = growth inhibition": -0.118}
{"compound": "ONC(=Nc1ccc(Cl)cc1)c1ccccc1Cl", "activity change, negative = growth inhibition": -27.7}
{"compound": "COc1cc(-c2cc3n(C)c(C)c(CCC(=O)Nc4ccc(F)cc4)c(=O)n3n2)cc(OC)c1OC", "activity change, negative = growth inhibition": -2.72}
{"compound": "Cc1ccc(NC(=O)C(Cc2ccccc2)NS(=O)(=O)c2ccc3c(c2)oc(=O)n3C)cc1C", "note": "(stereo unspecified)", "activity change, negative = growth inhibition": 8.66}
{"compound": "COc1ccc(Sc2nc(-c3ccccc3)ncc2OC)cc1", "activity change, negative = growth inhibition": -28.6}
{"compound": "CC(C)CNC(=O)C(=O)NCc1ccccc1", "activity change, negative = growth inhibition": -5.58}
{"compound": "Cc1ccc2nsnc2c1NC(=O)c1ccccc1[N+](=O)[O-]", "activity change, negative = growth inhibition": -0.576}
{"compound": "COc1ccccc1CNC(=O)CCn1c(=O)sc2ccccc21", "activity change, negative = growth inhibition": -4.97}
{"compound": "CCOc1cc(CN2CCCC(CO)(Cc3ccc(F)cc3F)C2)ccc1OC", "note": "(stereo unspecified)", "activity change, negative = growth inhibition": -24.9}
{"compound": "Fc1ccc(-n2c(Cc3ccccc3)nnc2SCc2nc(-c3ccc(Cl)cc3)no2)cc1", "Potency": "13 µM (active)"}
{"compound": "O=C(NCCC1CCCCN1S(=O)(=O)c1ccc(F)cc1)C(=O)NC1CC1", "note": "(stereo unspecified)", "activity change, negative = growth inhibition": 0.311}
{"compound": "COC(=O)c1ccc(N2CCOCC2)c(NC(=O)c2ccc3c(c2)OCCO3)c1", "activity change, negative = growth inhibition": -1.66}
{"compound": "COc1ccc(C(=O)Nc2cccnc2)cc1C(=O)Nc1cccnc1", "activity change, negative = growth inhibition": -4.05}
{"compound": "Cc1cc(Br)ccc1NC(=O)c1cnc(N2CCN(c3ccccn3)CC2)c2ccccc12", "Potency": "14.6 µM (active)"}
{"compound": "COC(=O)CC1=NN(c2ccccc2)C(=O)C1", "activity change, negative = growth inhibition": 6.54}
{"compound": "O=C(CN1CCN(C(=O)c2ccco2)CC1)Nc1ccc(Cl)c(C(F)(F)F)c1", "Potency": "23.1 µM (active)"}
{"compound": "N#Cc1cccc(NC(=O)CCC2CCCC2)c1", "activity change, negative = growth inhibition": -0.0634}
{"compound": "COc1ccc(CNC(=O)C(C)NCc2ccccc2Cl)cc1", "note": "(stereo unspecified)", "activity change, negative = growth inhibition": 3}
{"compound": "CCn1c(=O)c2cc(C(=O)Nc3cccc(C(C)=O)c3)sc2c2ccccc21", "activity change, negative = growth inhibition": -18.9}
{"compound": "Nc1nnc(SCn2nnc3ccccc3c2=O)s1", "activity change, negative = growth inhibition": 3.45}
{"compound": "COc1ccc(C(=O)NCC(=O)N/N=C/c2ccc([N+](=O)[O-])o2)cc1OC", "Potency": "2.31 µM (active)"}
{"compound": "O=C1CCCc2c1nc(-c1cccc(Cl)c1)n2O", "activity change, negative = growth inhibition": -22.1}
{"compound": "CCCCN(C)c1nnc(NC(=O)Nc2ccc(Br)c(C)c2)s1", "activity change, negative = growth inhibition": -27.6}
{"compound": "O=C(c1ccc(S(=O)(=O)c2ccccc2)cc1)N1CCCCCC1", "activity change, negative = growth inhibition": -25.4}
{"compound": "O=C(CSc1nc(-c2cccc(F)c2)[nH]c1-c1ccccc1)Nc1ccc2c(c1)OCO2", "Potency": "10.3 µM (active)"}
{"compound": "O=C(Nc1ccc(N2CCOCC2)cc1)c1cccc(S(=O)(=O)N2CCOCC2)c1", "activity change, negative = growth inhibition": -10}
{"compound": "CCOc1ccc(-c2cc(C(=O)N/N=C/c3ccc(O)cc3)c3ccccc3n2)cc1", "Potency": "1.84 µM (active)"}
{"compound": "CCn1c(SCc2ccccc2)nc2cc(OC)c(OC)cc2c1=O", "activity change, negative = growth inhibition": -16}
{"compound": "O=C(NC1CC(=O)N(c2ccc(Cl)cc2)C1)C1CCCC1", "note": "(stereo unspecified)", "activity change, negative = growth inhibition": -4.39}
{"compound": "COc1ccccc1CNC(=O)c1ccc(CS(=O)(=O)c2ccccc2)o1", "activity change, negative = growth inhibition": -0.755}
{"compound": "COc1cc2c(C(=O)O)c(C)n(C)c2c2ccccc12", "activity change, negative = growth inhibition": -17.2}
{"compound": "COc1ccccc1OCCCCCCN1CCN(C)CC1", "activity change, negative = growth inhibition": -6.86}
{"compound": "Cc1ccc(Cn2cc(CN3CC(N4CCN(C)CC4)CS3(=O)=O)nn2)cc1", "note": "(stereo unspecified)", "activity change, negative = growth inhibition": -11.1}
{"compound": "CC(C)C(=O)NC(NC(=S)NC1CCS(=O)(=O)C1)C(Cl)(Cl)Cl", "note": "(stereo unspecified)", "activity change, negative = growth inhibition": -3.75}
{"compound": "COc1cn(CC(=O)Nc2cccc(C)c2C)c(CN2CCCCC2)cc1=O", "activity change, negative = growth inhibition": -3.13}
{"compound": "CC(C)(C)c1ccc(CCC2OCC(CN3CCOCC3)O2)cc1", "note": "(stereo unspecified)", "Potency": "20.6 µM (active)"}
{"compound": "CC(=O)Nc1ccc(NC(=O)CCCNC(=O)c2ccc(Cl)cc2)cc1", "activity change, negative = growth inhibition": -1.54}
{"compound": "COc1ccc2[nH]c(=S)cc(C)c2c1", "activity change, negative = growth inhibition": -20.6}
{"compound": "CN(C(=N)N)c1ccc(/C=C2\\C=Cc3ccccc32)cc1", "Potency": "5.01 µM (active)"}
